# Out of some 410,000 compounds screened, about 260 (0.063%) were called active. Roughly 2% stayed inconclusive and do not appear here. The call rests on the fitted dose curve; in most records, active means well fitted activation curve with a large enough effect; inconclusive means small, poorly fitted or top-dose-only effect; inactive means no such curve, though single readings can be large or run the other way. The entries come from a sample that favours actives as a whole.
# Experiment: qHTS for compounds that reverse cellular toxicity of Amyloid beta (A-beta) peptide in yeast: Primary Screen; further: nearly all actives have a fitted effect of over 55% in size
# Conditions: yeast expressing A-beta42, growth rescue, OD600, 48 h; series mostly up to 46.1 µM; growth rescue: at the top concentration
# From the text: The A-beta peptide is produced by the processing of the amyloid precursor protein (APP) by two proteases, beta and gamma secretases. […] A-beta42 is regarded as the most amyloidogenic form due to its hydrophobicity; however, precisely how A-beta42 induces neurotoxicity is unclear. To understand further this biology and its potential therapeutic implications for human neurodegenerative disease, a quantitative high-throughput screen for compounds that reverse the cellular toxicity of the A-beta peptide was developed. A yeast based screen was used because it recapitulates the salient feature of protein mis-folding disorder accurately. This cell-based phenotypic screen provides a significant, unbiased advantage by letting the compounds and models inform us which proteins or pathways are most relevant. The ideal chemical candidates would therefore have activity in both our primary yeast and secondary neuronal toxicity assays, as well as in mouse models. They will be valuable tools for dissecting diverse protein homeostasis pathologies and could potentially become the focus for future pre-clinical development. For this luminescence assay, inhibition of A-beta rescues the toxic effect in the yeast cell, resulting in increase of signals and the desired phenotype of "Activator". This screen is run against the Molecular Libraries Small Molecule Repository (MLSMR) and the NCGC Sytravon Library Collection.
# NIH Chemical Genomics Center [NCGC]
# NIH Molecular Libraries Probe Centers Network [MLPCN]
# Assay Submitter (PI): Susan Lindquist, Whitehead Institute, Massachusetts Institute of Technology
# [1] Vassar R,et al (1999). Beta-secretase cleavage of Alzheimer's amyloid precursor protein by the transmembrane aspartic protease BACE. Science. 286: 735-741.
# [2] Yan R, et al (1999). Membrane-anchored aspartyl protease with Alzheimer's disease beta-secretase activity. Nature. 402: 533-536.
# Two and a half microliter / well of yeast growth medium were dispensed in a 1536 assay plate. Compounds were pinned using the Kalypsys robotic system followed by addition of 2.5 uL / well yeast solution. The assay plates were incubated at 30 C. After 48 hr, the absorbance signal at 600 nm was obtained using the PerkinElmer ViewLux plate reader to assess yeast growth. The data was normalized to the positive control of an equimolar mixture of ferric chloride (FeCl3) and clioquinol and to the negative control DMSO.
SMILES,growth rescue,Potency
Cc1ccc(N2CCN(C(=O)CCc3c(C)nc4c(c3C)c(=O)n(C)c(=O)n4C)CC2)c(C)c1,-7.12% (inactive),
CCOC(=O)c1c(NC(=O)/C(C#N)=C/c2ccccc2)sc2c1CCC2,-4.42% (inactive),
Cc1ccccc1-n1c(=O)c2ccccc2n(Cc2ccc(F)cc2)c1=O,8.53% (inactive),
CCCCNC(=O)C1CCCN(c2nnc(C)c3c(C)n(-c4ccc(Cl)cc4)nc23)C1 (stereo not drawn),-17.8% (inactive),
Cc1ccc([C@H]2N[C@]3(CCCN(Cc4ccccc4)C3=O)[C@H]3C(=O)N(Cc4ccccc4)C(=O)[C@@H]23)cc1,-6.57% (inactive),
CCOc1ccccc1NC(=O)Cn1c(=O)n(Cc2ccccc2)c(=O)c2c(C)c(C(=O)N(C)C)sc21,8.18% (inactive),
COc1ccccc1OCCC(=O)OCC(=O)NC(=O)NC(C)(C)C,6.23% (inactive),
COc1ccccc1CN1CCC(CNC(=O)c2cnn(-c3ccccc3Cl)c2C2CCN(C(=O)OC(C)(C)C)CC2)CC1,12.1% (inactive),
COc1ccc(-c2nn(CC(=O)NC3CCCC3)c3c2cnc2ccc(F)cc23)cc1,-2.71% (inactive),
COc1ccc(C2C(=O)N(C3CCCCC3)CC(=O)N2Cc2ccccc2Cl)cc1OC (stereo not drawn),-19.9% (inactive),
CCc1ccc(NC(=O)CN2C(=O)C(c3ccccc3)=NC23CCCCCC3)cc1,-33.6% (inactive),
Cc1nn(C(C)C(=O)Nc2ccc(C(C)C)cc2)c(=O)c2c1sc1ccccc12 (stereo not drawn),17.1% (inactive),
COCCNC(=O)CSc1nc(-c2ccccc2)[nH]c1-c1ccc(C)cc1,-13.5% (inactive),
CCN1C(=O)[C@H]2[C@@H](c3ccc(C(F)(F)F)cc3)N[C@]3(CCCN(Cc4ccc(Br)cc4)C3=O)[C@H]2C1=O,27.1% (inactive),
CCc1cccc(NC(=O)Cn2nc(CC)n3c(cc4cc(C)ccc43)c2=O)c1,2.28% (inactive),
CC1=C(c2ccc(C)cc2)S(=O)(=O)NC1=NCCCN1CCN(c2cc(C)ccc2C)CC1,7.63% (inactive),
COc1ccccc1CNC(=O)C(Cc1ccccc1)NS(=O)(=O)c1ccc2c(c1)oc(=O)n2C (stereo not drawn),0.772% (inactive),
COc1ccc(-c2onc(C)c2C)cc1S(=O)(=O)NCc1cccs1,-11.1% (inactive),
COc1ccc(CCN2C(=O)c3oc4cc(C)cc(C)c4c(=O)c3C2c2ccccc2F)cc1OC (stereo not drawn),-7.53% (inactive),
COc1cccc(-c2cc(C(=O)Nc3ccc(C)cc3)[nH]n2)c1,-6.21% (inactive),

SMILES,growth rescue,Potency
O=C(Nc1cc(Cl)cc(Cl)c1)c1ccc2c(c1)N(Cc1cccc(Cl)c1)C(=O)c1ccccc1S2=O (stereo not drawn),-1.8% (inactive),
CCc1ccc(NC(=O)c2nn(-c3ccc(C)cc3)c(=O)n(C)c2=O)cc1,-10.6% (inactive),
CSc1nsc(SC)c1NC(=O)OC1CCCCC1,,4.47 µM (active)
CCOC(=O)c1cnc2c(C)cc(Cl)cc2c1NCCc1ccc(OC)c(OC)c1,-7.55% (inactive),
COc1cc(OC)c(NC(=O)c2nc(-c3ccncc3)no2)cc1Cl,-15.5% (inactive),
COc1ccccc1OCC(=O)Nc1nnc2n1CCS2,-8.79% (inactive),
CCOC(=O)N1CCc2c(sc3c2c(=O)n(Cc2ccccc2)c(=O)n3CC(=O)Nc2cccc(C)c2)C1,1.66% (inactive),
O=C(CNS(=O)(=O)c1cccs1)N1CCN(c2ccccc2Cl)CC1,5.4% (inactive),
CC(C)(C)NC(=O)NC(=O)COC(=O)Cc1ccc(Cl)cc1Cl,,11.2 µM (active)
Cc1nnc(N2CCC(C(=O)Nc3ccc(F)cc3)CC2)c2nn(-c3ccc(Cl)cc3)c(C)c12,5.45% (inactive),
Cc1cccc(Cn2c(CN3CCC(C(=O)NCc4ccccc4Cl)CC3)cc3ccccc32)c1,10.4% (inactive),
COc1cc(OC)cc(-c2nc3nc(C)c(CCC(=O)Nc4ccc(C)cc4)c(C)n3n2)c1,-8.3% (inactive),
CCOc1ccc(-c2cc3nc(C4CCN(C(=O)OC(C)(C)C)CC4)c(C(=O)Nc4cccc(CC)c4)cn3n2)cc1,-2.51% (inactive),
CCOCCc1nn2c(=O)cc(COC(=O)CNC(=O)c3ccc(C(C)(C)C)cc3)nc2s1,-7.06% (inactive),
CCOc1ccc(NC(=O)CCC(=O)N2CC(C)Oc3ccc(C)cc32)cc1 (stereo not drawn),7.46% (inactive),
CCCNC(=S)N1CCC(NC(=O)c2ccc(OC)cc2)CC1,-10.6% (inactive),
COc1cc(C(=O)Nc2ccc(OCc3cc(=O)n4cc(C)sc4n3)cc2)cc(OC)c1OC,-12.8% (inactive),
CCn1c(CNC(=O)C23CC4CC(CC(C4)C2)C3)nnc1SCC(=O)Nc1ccc(OC)cc1,-8.21% (inactive),
Cc1ccc(Cl)cc1NC(=O)COC(=O)CC(C)(C)C,7.7% (inactive),
Cn1c(=O)c2c(ncn2CC(=O)Nc2cccc(C(F)(F)F)c2)n(C)c1=O,-3.94% (inactive),

SMILES,growth rescue,Potency
CCn1c(CN2CCC(C)CC2)nc2cc(NC(=O)c3ccccc3[N+](=O)[O-])ccc21,0.862% (inactive),
CCN(CCCNC(=O)c1ccc(Sc2ccc(C)cc2)c(NC(C)=O)c1)c1cccc(C)c1,-1.54% (inactive),
C#CCOc1ccc(C2CC(=O)Nc3c2c(C)nn3-c2nc(C)cc(C)n2)cc1 (stereo not drawn),2.23% (inactive),
Cc1cccc(N(C)C(=O)CS(=O)(=O)c2cccc3nsnc23)c1,-5.59% (inactive),
Cc1ccc(C(=O)N2CCc3cc(CNC(=O)c4ccc(Br)cc4)ccc32)cc1,-7.59% (inactive),
COCCNc1ncnc2c1c(-c1ccccc1)cn2-c1ccc(C)c(Cl)c1,-0.39% (inactive),
COc1cccc(CNC(=O)Cn2ncn3c(cc4ccccc43)c2=O)c1,-12.9% (inactive),
Cc1cccc(OCCSc2nc3ccccc3n2CC(=O)N2CCCCC2)c1C,-18.2% (inactive),
CCOC(=O)c1cc2c(=O)n3ccccc3nc2n(CCCOC)c1=NC(=O)C(C)Oc1ccccc1 (stereo not drawn),-6.19% (inactive),
CCOc1ccc(CNC(=O)C2CCN(c3nnc(-n4cccc4CNc4ccc(C)cc4)s3)CC2)cc1OC,-2.64% (inactive),
CCOC(=O)c1c(NC(=O)CSc2cn(CCNC(=O)c3cccc(C(F)(F)F)c3)c3ccccc23)sc2c1CCC2,-8.29% (inactive),
COc1ccc(CCNC(=O)Cn2c(=O)n(-c3ccccc3)c(=O)c3c(C)c(C)sc32)cc1OC,-4.29% (inactive),
Cc1ccc(CN(Cc2cccnc2)C(=S)Nc2cccc(Cl)c2C)cc1,,11.2 µM (active)
CC(C)CC(=O)N/C(N)=N/c1nc2ccccc2s1,,11.2 µM (active)
O=c1cc(COc2cccc(C(F)(F)F)c2)nc2sc3c(n12)CCCC3,2.31% (inactive),
COc1ccc(CN2CCc3nc(Nc4ccccc4)ncc3C2)c(OC)c1OC,4.24% (inactive),
COc1cccc(NC(=O)CSC2=Nc3ccccc3C3=NC(CC(=O)NC4CCCCC4)C(=O)N23)c1 (stereo not drawn),-14.8% (inactive),
COc1ccc(S(=O)(=O)N2CCN(C(=O)NC3CCCCC3)CC2)cc1,-11% (inactive),
